# Source: PubChem BioAssay AID1825 (The Scripps Research Institute Molecular Screening Center, 2009)
# In all, about 290,000 compounds went through this assay and about 2,300 (0.79%) were called active. Rule as the data show it: active = inhibition above about 22%; inactive = the rest. Only a selection was taken, and actives are over-represented in it overall.
# Test: IEC-6 cell viability reduction – luminescence, cytotoxicity control for KLF5 inhibitor project, primary screen (AID 1825);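 also: 0% = plate median of test compound wells and 100% = cytotoxic reference compound wells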
# Settings: IEC-6 cytotoxicity, at 5 µM, stronger effect = higher value
row,SMILES,inhibition
1,Cc1ccccc1NCC(=O)N/N=C\c1ccc([N+](=O)[O-])s1,-4.9% (inactive)
2,COc1cc2c(cc1OC)CN(C(=O)c1cc(=O)c3ccccc3o1)CC2,18.2% (inactive)
3,O=C(Nc1nnc(C2CC2)s1)c1ccccn1,27.4% (active)
4,CC(C)c1ccc(Cc2nnc(NCCCO)[nH]c2=O)cc1,3.6% (inactive)
5,COc1ccc(/C=C/C(=O)Nc2ccc(C34CC5CC(CC(O)(C5)C3)C4)cc2)cc1OC,18.5% (inactive)
6,O=C(Nc1cccc(NC(=O)c2ccccc2[N+](=O)[O-])c1)c1ccccc1Cl,8% (inactive)
7,COc1cccc(OC)c1C(=O)Nc1c(C(=O)N2CCN(c3ccccn3)CC2)oc2ccccc12,0% (inactive)
8,O=C(NCCc1ccccn1)c1cccnc1Oc1ccc(Cl)cc1,5% (inactive)
9,Cc1nc2nc(C)c(NS(=O)(=O)c3ccc(C(C)(C)C)cc3)c(=O)n2[nH]1,1.1% (inactive)
10,O=[N+]([O-])c1cccc(Nc2c3ccccc3nc3ccccc23)c1,-0.9% (inactive)
11,CC(C)C(=O)Nc1c2c(nn1-c1ccccc1)CSC2,-4.2% (inactive)
12,COc1ccc(CC(=O)N/N=C(\C)c2ccccn2)cc1,2% (inactive)
13,Cc1ccc(-c2nn(-c3ccccc3)cc2/C=C2\SC(=S)N(CCCCCC(=O)O)C2=O)o1,-8.8% (inactive)
14,CCCC(=O)Nc1nc2ccc(NC(=O)c3cccnc3)cc2s1,30.2% (active)
15,COC(=O)COc1ccc2c(=O)c(Oc3ccccc3Br)coc2c1,5.7% (inactive)
16,CC(C)(C)n1nnnc1C(c1ccccc1F)N1CCN(C(=O)c2ccco2)CC1 (stereo unspecified),-4.7% (inactive)
17,COc1ccc(Oc2cn[nH]c2-c2ccc(OC)cc2O)cc1,0% (inactive)
18,Cc1cccc(CS(=O)(=O)c2ncc(Cl)c(C(=O)Nc3ccc(F)cc3)n2)c1,77.4% (active)
19,COC(=O)CNC(=O)c1ccccc1F,-2.1% (inactive)
20,O=C(Nc1ccc(Br)cn1)c1ccc([N+](=O)[O-])o1,16.7% (inactive)
21,Nc1c(C(=O)NCc2ccccc2)nnn1Cc1cccc(Cl)c1,24.6% (active)

row,SMILES,inhibition
1,CCOc1cc(/C=N/Nc2cc(C)nc3ccc(C)cc23)ccc1O,-8.1% (inactive)
2,Fc1ccc(-n2c(Cc3ccccc3)nnc2SCc2nc(-c3ccc(Cl)cc3)no2)cc1,-0.4% (inactive)
3,COc1ccc(N2CCN(S(=O)(=O)c3ccc4c(c3)NC(=O)C(C)C(=O)N4)CC2)cc1 (stereo unspecified),1% (inactive)
4,Cc1ccccc1NC(=O)CSc1nc2ccc(Nc3nc(N4CCOCC4)nc(N4CCOCC4)n3)cc2s1,3.9% (inactive)
5,CC(C)(C)NS(=O)(=O)c1ccc(NC(=O)C2CCCO2)cc1 (stereo unspecified),-5% (inactive)
6,O=C(CN1C(=O)C2C3C=CC(C3)C2C1=O)NCCc1ccccc1Cl (stereo unspecified),-1.9% (inactive)
7,COc1ccccc1-c1nnc(NC(=O)c2ccc3ncsc3c2)o1,22.8% (active)
8,Clc1cccc(N=C2NN=C(c3ccc4c(c3)OCCO4)CS2)c1,-1.6% (inactive)
9,C=CCOC(=O)C1=C(C)NC(SCC(=O)OCC)=C(C#N)C1c1ccc(C)cc1 (stereo unspecified),0.1% (inactive)
10,O=C(N/N=C\c1cc2c(cc1Cl)OCO2)c1ccc(Br)s1,0.3% (inactive)
11,COc1ccc(Nc2oc(-c3ccccc3Cl)nc2C#N)cc1,26.1% (active)
12,Cn1c(Nc2cccc(Cl)c2)nc2ccccc21,4.2% (inactive)
13,O=C(CN1C(=O)C2C3C=CC(C3)C2C1=O)NCC1COc2ccccc2O1 (stereo unspecified),-0.7% (inactive)
14,COc1ccc(-c2cc(C(F)(F)F)nc(SCC(=O)Nc3ccc4c(c3)OCO4)n2)cc1OC,3% (inactive)
15,CCCC1=Nc2cc(C(=O)NCCN3CCCC3)ccc2Sc2ccccc21,-2.7% (inactive)
16,O=C(Cc1ccc(-c2ccccc2)cc1)NC(c1ccccc1)c1ccccc1,-1.8% (inactive)
17,COc1ccc(CS(=O)/C(Cl)=C(/Cl)C(=O)Nc2ccc(OC)nc2)cc1 (stereo unspecified),102% (active)
18,CCn1ccnc1CN(C)C(=O)c1cc(COc2ccc(Cl)cc2OC)on1,1.4% (inactive)
19,CCOC(=O)C1=C(c2ccc(OC)cc2)C(=O)c2ccccc2C1=O,-1.7% (inactive)
20,CCOC(=O)C1=C(N)N2C(=O)C(C)SC2=C(C(=O)OCC)C1c1cc(OC)c(OC)c(OC)c1 (stereo unspecified),25.5% (active)
